These results are taken from ChEMBL document CHEMBL5308541, “MAIP: An Open-Source Tool to Enrich High-Throughput Screening Output and Identify Novel, Druglike Molecules with Antimalarial Activity” (ACS Med Chem Lett, 2023).

Out of some 150,000 compounds screened, about 540 (0.36%) showed an effect of 50% or more. Only a selection was taken, and strong results are over-represented in it overall.

In this experiment the test system is Plasmodium falciparum. Briefly: Primary screen in NF54 nanoGlo assay, in single point, at 2uM, 72h; a lower Z score goes with more inhibition. The following applies: timepoint 72 hour. Format: functional, Erythrocyte.
For the compound `CN1CCN(C2(CNc3ncc(F)c(N(C)C)n3)CCCCC2)CC1`, the % Inhibition (as a rule, the change of the read-out against control, counted positive when it falls) was 7% and the Z score is -1.15.

For the compound `Cc1noc(-c2cccc(NC(=O)c3ccccc3-c3ncc(-c4ccccc4)o3)c2)n1`, the “% Inhibition” value is given as -8% and the Z score was found to be 1.16.

For `CN1CCN(C[C@H]2CCCN(CC(C)(C)N3CCOCC3)C2)CC1`, the “% Inhibition” value was -20% and the Z score is reported as 3.47.

With `Cc1cccc2c(-c3n[nH]c4ncnc(N)c34)c[nH]c12`, the “% Inhibition” value is on record as -3% and the Z score came out at 0.47.

As for `CC(C)CCC1CCCC1NCCCN1CCOCC1` (stereo not drawn), the “% Inhibition” value was determined as 6% and the Z score is -1.29.

Consider `CNc1cc(C)nc2cc(OC)ccc12`, for which the “% Inhibition” value is given as -6% and the Z score came to 0.97.

For `COc1ccc2c(O)c(Br)c(C)nc2c1`, the “% Inhibition” value worked out at 75% and the Z score is given as -13.24.

Regarding `COc1ccc2nc3cc(Cl)ccc3c(O)c2c1`, the “% Inhibition” value stood at 65% and the Z score was -9.86.

In the case of `COCCN1CC[C@H](CN(C)c2ccnc3cc(Cl)ccc23)C1`, the “% Inhibition” value stood at 98% and the Z score is -17.

For the compound `COCCN1CCC[C@@]2(CCN(c3ccnc4cc(Cl)ccc34)C2)C1`, the “% Inhibition” value is listed as 99% and the Z score is -17.32.

Regarding `CN1CCC[C@@H]1CCNc1ncnc2cccc(F)c12`, the “% Inhibition” value is reported as 9% and the Z score is on record as -1.43.

Regarding `CCN(Cc1cc(F)ccc1-n1cccn1)CC1CCN(C2CCN(C)CC2)CC1`, the “% Inhibition” value was determined as 16% and the Z score was -2.76.

With `COc1ccc2[nH]c(CN(Cc3cccnc3)CC3CCN(C4CCCC4)CC3)c(C)c2c1`, the “% Inhibition” value is on record as 1% and the Z score is reported as -0.23.

In the case of `CCN(Cc1cnc(-c2ccccc2C)nc1)CC1CCN(C2CCN(C)CC2)CC1`, the “% Inhibition” value was -7% and the Z score amounted to 1.18.

In the case of `CCN(Cc1cccc(OC2CCCC2)c1)CC1CCN(C2CCN(C)CC2)CC1`, the “% Inhibition” value worked out at 20% and the Z score is given as -3.46.

As for `CCN(Cc1[nH]c2ccc(Cl)cc2c1C)CC1CCN(C2CCN(C)CC2)CC1`, the “% Inhibition” value was determined as 85% and the Z score was -14.61.

For the compound `CCN(Cc1cnn(-c2cccc(Cl)c2)c1)CC1CCN(C2CCN(C)CC2)CC1`, the “% Inhibition” value was 82% and the Z score was -14.12.

With `Fc1ccc2ncnc(NC3CCN(C[C@H]4CCOC4)CC3)c2c1`, the “% Inhibition” value is reported as -10% and the Z score came to 2.15.

On to `CN(CCCn1ccnc1)c1ccnc2cc(Br)ccc12`, for which the “% Inhibition” value was found to be 99% and the Z score was -17.18.

As to `COc1cccc(-c2nc3cc(C#N)ccc3[nH]2)n1`, the “% Inhibition” value was found to be 0% and the Z score turned out to be 0.04.

Take `N#Cc1cccc(Cl)c1N1CCC(O)(CN)CC1`: the “% Inhibition” value was -3% and the Z score is recorded as 0.43.

As to `O[C@@]1(c2c[nH]nn2)CCN(c2ccnc3cc(Cl)ccc23)C1`, the “% Inhibition” value is reported as 44% and the Z score is given as -6.63.

Take `NCC1(O)CCN(c2ccnc3cc(F)c(Cl)cc23)CC1`: the “% Inhibition” value was 95% and the Z score is recorded as -20.37.

As for `Cn1c(NCc2ccc(N3N=C(c4ccccc4)C[C@H]3c3ccccc3)cc2)nc2ccccc21`, the “% Inhibition” value is recorded as -11% and the Z score is on record as 1.96.

For the compound `C[C@H]1CCCN(CCOc2ccccc2CN2CCN(c3cccnc3)CC2)C1`, the “% Inhibition” value is -2% and the Z score is given as 0.3.

Regarding `Cc1cnccc1N1CCCN(Cc2ccccc2OCCN2CCN(C)CC2)CC1`, the “% Inhibition” value is given as 96% and the Z score is -19.05.

For the compound `CN1CCN(CCOc2ccccc2CN2CC3CCC(C2)NC3)CC1` (stereo not drawn), the “% Inhibition” value is -1% and the Z score turned out to be 0.22.

Consider `O=C(NC[C@@H](CN1CCCC1)C1CC1)c1ccnn1CC(F)(F)F`, for which the “% Inhibition” value was -1% and the Z score was 0.12.

Consider `C[C@@H](CS(C)(=O)=O)N(C)c1ncnc2cccc(F)c12`, for which the “% Inhibition” value was 6% and the Z score was -1.06.

Regarding `C[C@H]1CCCN(CCNC(=O)c2ccc(-c3ccc4c(=O)[nH]ccc4c3)cc2)C1`, the “% Inhibition” value amounted to 67% and the Z score is -11.64.

`CN1CCC(N2CCC(CN(CCCn3cccn3)Cc3ccncc3)CC2)CC1`: the “% Inhibition” value was -6% and the Z score is on record as 0.97.

For `Clc1ccc2[nH]c3c(c2c1)CCCC3NC1CCN(C2CCOC2)CC1` (stereo not drawn), the “% Inhibition” value was 83% and the Z score was -16.55.

With `Cn1ncc(C(F)(F)F)c1CN[C@H]1CCCc2c1[nH]c1ccc(Cl)cc21`, the “% Inhibition” value is -15% and the Z score worked out at 2.6.

Turning to `Cc1ccc2[nH]c3c(c2c1)CCCC3NC1CC2CCC1O2` (stereo not drawn), the “% Inhibition” value is listed as -7% and the Z score stood at 1.25.

As for `CN1CCC[C@@H](CNc2ccnc3ccncc23)[C@@H]1c1ccnn1C`, the “% Inhibition” value was 10% and the Z score is given as -1.79.

Turning to `COCCN1CCC(Nc2nccnc2NC2CCN(CCOC)CC2)CC1`, the “% Inhibition” value is on record as 1% and the Z score is -0.15.

Take `COCCN1CCC(Nc2ncnc3c(C)cccc23)CC1`: the “% Inhibition” value was determined as 4% and the Z score was -0.91.

For `COCCCN1CCC(Nc2ncnc3cc(C)c(C)cc23)CC1`, the “% Inhibition” value came out at 96% and the Z score is on record as -16.62.

`COc1ccc(Nc2ncc(CN(C)CCn3ccnc3)s2)cc1`: the “% Inhibition” value amounted to 1% and the Z score is listed as -0.26.

For `COCCN1CC[C@H](CNC2CCN(c3ncc4ccc(F)cc4n3)CC2)C1`, the “% Inhibition” value is reported as 58% and the Z score was -10.01.

On to `CCc1cc(Nc2ccc(N3CCOCC3)nc2)nc(-c2ccncc2)n1`, for which the “% Inhibition” value is listed as 56% and the Z score is given as -9.65.

Consider `CCc1cc(NC2CCN(CC(F)F)CC2)nc(-c2ccncc2)n1`, for which the “% Inhibition” value is listed as 4% and the Z score is given as -0.75.

Consider `CN1CCC(N2CCN(Cc3c(Cl)ccc(O)c3Cl)CC2)CC1`, for which the “% Inhibition” value is given as -11% and the Z score turned out to be 1.6.

Take `NCCc1cccc(CN2CCC[C@H](CN3CCCCC3)C2)c1`: the “% Inhibition” value was 3% and the Z score is -0.52.

Consider `O=C(NCc1ccc(N2CCNCC2)c(F)c1)c1ccc(-c2noc(C(F)(F)F)n2)cc1`, for which the “% Inhibition” value amounted to 67% and the Z score is recorded as -11.53.

As to `O[C@H]1CCN(Cc2cccc(NCc3cn4ccnc4s3)c2)C1`, the “% Inhibition” value is on record as 52% and the Z score is listed as -7.83.

For the compound `OC1CCN(Cc2cccc(NCc3cccc(OCCn4ccnc4)c3)c2)CC1`, the “% Inhibition” value is -3% and the Z score is on record as 0.55.

Take `CCNc1cc(C)nc(NCCNC(=O)c2cc(-n3cccn3)nc(C)n2)n1`: the “% Inhibition” value is listed as -1% and the Z score is recorded as 0.15.

As to `CCNc1cc(C)nc(NCCNC(=O)Nc2cc(F)cc(F)c2)n1`, the “% Inhibition” value is listed as 79% and the Z score is listed as -17.07.

Regarding `CCNc1nc(C)cc(Nc2ccc(NC(=O)Nc3ccc(F)cc3F)cc2)n1`, the “% Inhibition” value was 96% and the Z score is given as -20.77.

`NS(=O)(=O)Cc1cccc(NC(=O)c2cc(F)cc3c(=O)c4cccc(F)c4[nH]c23)c1`: the “% Inhibition” value was -8% and the Z score worked out at 1.68.

Take `CN(C)Cc1ccccc1NC(=O)c1cccc2c(=O)c3ccccc3[nH]c12`: the “% Inhibition” value is -2% and the Z score is listed as 0.38.

In the case of `COc1cc2nc(NCC3(N4CCN(C)CC4)CCCC3)cc(C)c2cc1OC`, the “% Inhibition” value is listed as 55% and the Z score is on record as -8.35.

Take `COc1cc2nc(N3CCC(CN4CCN(C)CC4)CC3)cc(C)c2cc1OC`: the “% Inhibition” value is recorded as -2% and the Z score was 0.44.
